Experimental data: PubChem BioAssay (NCATS)
Records with an inconclusive call do not appear. The source made the active and inactive calls. Unless noted, calls come from the whole dose curve; as a rule, active = well fitted curve in the direction sought with a large enough effect; inconclusive = small, poorly fitted or top-dose-only effect, or another doubt; inactive = no such curve, though single readings can be large; an effect the other way counts as inactive or inconclusive.

Key:
[1] = qHTS Assay for Identification of Small Molecule Agonists for NFkB Signaling Pathway. (AID 624478);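 note: compounds tested together with TNF alpha at its EC50 of 10 pM; 0% is about no effect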
Outline: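 Assay medium contained 0.5% FBS and 10 mM HEPES pH 7.3. Compounds were added together with TNF alpha (10 pM final), incubated 5 h at 37 C, and the beta-lactamase signal was measured fluorometrically.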

[2] = Cell Proliferation Assay against the TMD8 Cell Line (AID 651645); settings: TMD8 DLBCL cell line proliferation/viability; at 46.1 µM (top of the series);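 note: cells exposed to compound for 48 h before reading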
Outline: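 Cell viability of the ABC DLBCL line TMD8 is measured by CellTiter-Glo luminescence following a 48-hour incubation with compound. Percent activity uses DMSO as 100% and 9.2 uM bortezomib (final) as 0%.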

[3] = Cell Proliferation Assay against the HBL1 Cell Line (AID 651646); settings: HBL1 DLBCL cells; at 46.1 µM (top of the series);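 note: cells exposed to compound for 48 h before reading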
Outline: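 HBL1, 500 cells/well, RPMI no phenol red + 5% FBS; cpd pinned, 48 h 37C/5% CO2; CellTiter-Glo, 15 min RT, luminescence. % activity: DMSO = 100%, bortezomib 9.2 uM final = 0%.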

[4] = Cell Proliferation Assay against the TMD8 Cell Line (Caspase readout at 8 hrs) (AID 651713); note: potency is the fitted concentration of half-maximal effect
Outline: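 Luminescent caspase 3/7 assay; TMD8 cells, 8 h treatment at 37C, 5% CO2. Normalisation: DMSO 0%, 9.2 uM bortezomib 100%.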

[5] = qHTS Assay for Identification of Small Molecule Antagonists for NFkB Signaling Pathway. (AID 624479; calls by dose curve;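 note: pathway stimulated with TNF alpha; potency is the fitted concentration of half-maximal effect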)

SMILES | outcome [1] | viability (% of control) [2] [%] | viability, percent of control [3] [%] | Potency [4] | Potency [5]
c1cc(-c2cnn3cc(-c4ccc(OCCN5CCCCC5)cc4)cnc23)ccn1 | inactive | 2.17 | 8.17 | – | –
CC(=O)Nc1sc2c(c1-c1nc3ccccc3s1)CNC2 | inactive | 4.93 | 22.5 | 33.2 µM (active) | –
CCC(=C(c1ccccc1)c1ccc(OCCN(C)C)cc1)c1ccccc1 | – | -0.936 | -1.5 | 33.2 µM (active) | 21.1 µM (active)
